Holding throughout (assay): NCI-60 one-dose screen, 48 h (100 = growth as untreated, 0 = no growth, -100 = all killed)
In one test the test system is SK-MEL-2 melanoma. The note with it: 10 µM unless noted.
In another test the test system is EKVX NSCLC. The note with it: 10 µM unless noted.
The subject of another test is SN12C renal. As to conditions: 10 µM unless noted.
The next test has as its system UO-31 renal. As to conditions: 10 µM unless noted.
The next test relates to TK-10 renal. As to conditions: 10 µM unless noted.
The next test relates to ACHN renal. The note with it: 10 µM unless noted.
For another test, the system named is CAKI-1 renal. As to conditions: 10 µM unless noted.
The subject of another test is A498 renal. As to conditions: 10 µM unless noted.
The next test has as its system CCRF-CEM leukemia. The note with it: 10 µM unless noted.
The next test has as its system MOLT-4 leukemia. The note with it: 10 µM unless noted.
For another test, the system named is SR leukemia. The note with it: 10 µM unless noted.
Another test has as its system RPMI-8226 leukemia. As to conditions: 10 µM unless noted.
A further test relates to OVCAR-8 ovarian. As to conditions: 10 µM unless noted.
The subject of a further test is OVCAR-5 ovarian. The note with it: 10 µM unless noted.
Another test concerns OVCAR-4 ovarian. As to conditions: 10 µM unless noted.
The test system of the next test is SK-OV-3 ovarian. The note with it: 10 µM unless noted.
Another test deals with IGROV1 ovarian. As to conditions: 10 µM unless noted.
The test system of another test is OVCAR-3 ovarian. The note with it: 10 µM unless noted.
The subject of another test is HS 578T breast. The note with it: 10 µM.
The test system of another test is NCI/ADR-RES ovarian. The note with it: 10 µM unless noted.

About 83,000 compounds went through this panel and 20% of them were active in at least one assay; those are over-represented in the sample as a whole.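 Single-dose data. Exposure time 48 hours. Values below 10 considered active.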 A number with no mark means an inactive call. Calls of active or inactive are those of the source.

With `Oc1[nH]c2ccc(Cl)cc2c1/C=c1/ccc2c(c1)N=C(c1ccc(F)cc1)N=2`, the growth was 92.3% in the test with SK-MEL-2 melanoma; 40.4% in the test on EKVX NSCLC; 74.1% in the test on SN12C renal; 61.4% with UO-31 renal; 111% in the test on TK-10 renal; 86.6% with ACHN renal. Further, the growth was 44.5% in the test with CAKI-1 renal; 56.1% in the test with A498 renal; 7.83% (active) in the test with CCRF-CEM leukemia; 35% in the test on MOLT-4 leukemia; 8.49% (active) in the test on SR leukemia; 69.2% in the test on RPMI-8226 leukemia. Moreover, the growth with OVCAR-8 ovarian was 84.7%; in the test on OVCAR-5 ovarian, 103%; in the test on OVCAR-4 ovarian, 79.4%; in the test with SK-OV-3 ovarian, 87.4%; in the test on IGROV1 ovarian, 5.76% (active); in the test with OVCAR-3 ovarian, 72%. Besides, the growth with HS 578T breast is 68.1%; in the test with NCI/ADR-RES ovarian, 44.3%.
Regarding `CCN(CC)CCCC(C)Nc1cnc(C(=O)Nc2cccc3ccc(OC)nc23)cn1` (stereo not given), the growth with SK-MEL-2 melanoma was 70.5%; in the test with EKVX NSCLC, 104%; with SN12C renal, 78.5%; in the test with UO-31 renal, 69.1%; with TK-10 renal, 91%; in the test on ACHN renal, -86.5% (active). The growth was 94.7% in the test with CAKI-1 renal; 46.2% with A498 renal; -7.65% (active) in the test on CCRF-CEM leukemia; 53.4% with MOLT-4 leukemia; -5.71% (active) in the test with SR leukemia; 23.8% with RPMI-8226 leukemia. Further, the growth in the test with OVCAR-8 ovarian was 68.2%; in the test on OVCAR-5 ovarian, 91.3%; with OVCAR-4 ovarian, 98.1%; with SK-OV-3 ovarian it was 87%; with IGROV1 ovarian, 78.3%; with OVCAR-3 ovarian it was -30.7% (active). For the same compound, the figures for the growth in the test on HS 578T breast and with NCI/ADR-RES ovarian were 69.5% and 76.1%, respectively.
Turning to `C#CC[C@@H]1C[C@]2(C)[C@H]3CC=C4[C@H]5[C@@H](C)[C@H](C)CC[C@]5(C(=O)NCCCCCCCCN)CC[C@@]4(C)[C@]3(C)CC[C@H]2C(C)(C)[C@H]1OC(C)=O`, the growth with SK-MEL-2 melanoma is 104%; in the test with EKVX NSCLC, 95%; in the test with SN12C renal, 76.1%; in the test with UO-31 renal it was 67.2%; in the test with TK-10 renal, 80.5%; in the test with ACHN renal, 85.8%. Further, the growth in the test on CAKI-1 renal is -69.7% (active); in the test with A498 renal it was 94.5%; in the test on CCRF-CEM leukemia it was -34.6% (active); in the test on MOLT-4 leukemia, -19.8% (active); in the test with SR leukemia, 3.43% (active); in the test on RPMI-8226 leukemia, -45.8% (active). In addition, the growth in the test with OVCAR-8 ovarian was -33.6% (active); in the test with OVCAR-5 ovarian, 108%; in the test on OVCAR-4 ovarian, -0.477% (active); in the test on SK-OV-3 ovarian it was 116%; with IGROV1 ovarian, 50.9%; in the test with OVCAR-3 ovarian it was -91.5% (active). Moreover, the growth with HS 578T breast is 101%; with NCI/ADR-RES ovarian, 65.9%.
Regarding `Fc1[nH]nc2ccc([C@@H]3Nc4ccc5[nH]ncc5c4[C@H]4C5CCC(C5)[C@@H]34)cc12` (stereo not given in full), the growth in the test with SK-MEL-2 melanoma is 33.1%; in the test with EKVX NSCLC, 36.1%; in the test on SN12C renal it was 46.1%; with UO-31 renal it was 51.3%; with TK-10 renal, 42.4%; in the test with ACHN renal, 43.7%. The growth is 32.6% in the test with CAKI-1 renal; -12.4% (active) with A498 renal; 18% with CCRF-CEM leukemia; 21.2% in the test on MOLT-4 leukemia; 42% in the test on SR leukemia; 18.2% in the test on RPMI-8226 leukemia. The growth is 40% in the test on OVCAR-8 ovarian; 54.3% in the test on OVCAR-5 ovarian; 54.6% in the test on OVCAR-4 ovarian; 39.7% in the test on SK-OV-3 ovarian; 43.1% in the test with IGROV1 ovarian; 1.83% (active) in the test with OVCAR-3 ovarian. The growth was 34.8% in the test on HS 578T breast and 15.2% in the test with NCI/ADR-RES ovarian.
Turning to `COc1ccc(-n2nc(C(=O)NCC(=O)Nc3nc4cc(OC)ccc4s3)c3ccccc3c2=O)cc1`, the growth with SK-MEL-2 melanoma was -19.9% (active); in the test on EKVX NSCLC, 30.4%; in the test on SN12C renal it was 41.7%; in the test with UO-31 renal it was -0.0591% (active); with TK-10 renal, -41.9% (active); in the test on ACHN renal, -1.26% (active). In addition, the growth in the test on CAKI-1 renal was -27.5% (active); in the test with A498 renal, -2.05% (active); in the test on CCRF-CEM leukemia, 92.7%; in the test on MOLT-4 leukemia it was 58.5%; in the test with SR leukemia it was 86.8%; in the test with RPMI-8226 leukemia, 39.1%. Also, the growth in the test on OVCAR-8 ovarian is -12.4% (active); in the test with OVCAR-5 ovarian it was 44.6%; in the test with OVCAR-4 ovarian it was -20.4% (active); with SK-OV-3 ovarian, -18.5% (active); in the test with IGROV1 ovarian, -3.66% (active); in the test with OVCAR-3 ovarian, 3.53% (active). Also, the growth was -4.47% (active) with HS 578T breast and 1.75% (active) with NCI/ADR-RES ovarian.
Regarding `C[C@]12CCc3nc(Nc4ccc(O)cc4)sc3C1=CC[C@@H]1[C@@H]2CC[C@]2(C)/C(=N/NC(N)=S)CC[C@@H]12`, the growth in the test with SK-MEL-2 melanoma was -13.5% (active); in the test with EKVX NSCLC, -19.1% (active); in the test on SN12C renal, -46.7% (active); with UO-31 renal, -42% (active); in the test with TK-10 renal, -7.19% (active); in the test on ACHN renal, -72.4% (active). The growth was -36.2% (active) with CAKI-1 renal; 93.1% in the test with A498 renal; -7.49% (active) in the test with CCRF-CEM leukemia; -5.84% (active) with MOLT-4 leukemia; -5.27% (active) in the test with SR leukemia; -16.3% (active) in the test on RPMI-8226 leukemia. Moreover, the growth was 4.45% (active) in the test with OVCAR-8 ovarian; 49.9% in the test with OVCAR-5 ovarian; -16.9% (active) in the test on OVCAR-4 ovarian; -19% (active) with SK-OV-3 ovarian; -61.2% (active) in the test with IGROV1 ovarian; -68.8% (active) in the test with OVCAR-3 ovarian. For the same compound, the growth in the test on HS 578T breast was -4.57% (active); in the test on NCI/ADR-RES ovarian, 15%.
As for `COc1cc2c(cc1OCCCOc1cc3c(cc1OC)C(=O)N1CCC[C@H]1C=N3)C=CC(C)(C)O2`, the growth with SK-MEL-2 melanoma is 88.4%; in the test with EKVX NSCLC, 154%; in the test on SN12C renal it was 94.3%; in the test on UO-31 renal, 96.5%; in the test on TK-10 renal, 187%; with ACHN renal it was 95.7%. In addition, the growth in the test with CAKI-1 renal is 106%; in the test with A498 renal it was 98.8%; in the test on CCRF-CEM leukemia, 6.05% (active); in the test on MOLT-4 leukemia, 65%; in the test with SR leukemia, 25.8%; in the test with RPMI-8226 leukemia, 48%. Further, the growth is 89.2% in the test on OVCAR-8 ovarian; 115% in the test with OVCAR-5 ovarian; 110% in the test on OVCAR-4 ovarian; 112% in the test on SK-OV-3 ovarian; 92.1% in the test on IGROV1 ovarian; 109% with OVCAR-3 ovarian. Also, the growth was 45.7% in the test with HS 578T breast and 109% in the test on NCI/ADR-RES ovarian.
